Records with an inconclusive call do not appear. Active and inactive are the calls of the source. Unless noted, calls follow the shape of the dose curve; as a rule, active = well fitted curve in either direction with a large enough effect (not every such curve was filed as active); inconclusive = small, poorly fitted or top-dose-only effect, or another doubt; inactive = flat fitted curve, though single readings scatter.
Columns and labels:
[1] = target: Lysosomal acid glucosylceramidase (Homo sapiens) (UniProt P04062); experiment: Glucocerebrosidase-p2 (AID 348; in the data active = potency below about 10 µM; also: potency is read from the fitted curve at half-maximal effect); details: purified GBA, blue fluorogenic substrate, 40 min
Chain of Lysosomal acid glucosylceramidase (Homo sapiens) (P04062 whole entry, looked up): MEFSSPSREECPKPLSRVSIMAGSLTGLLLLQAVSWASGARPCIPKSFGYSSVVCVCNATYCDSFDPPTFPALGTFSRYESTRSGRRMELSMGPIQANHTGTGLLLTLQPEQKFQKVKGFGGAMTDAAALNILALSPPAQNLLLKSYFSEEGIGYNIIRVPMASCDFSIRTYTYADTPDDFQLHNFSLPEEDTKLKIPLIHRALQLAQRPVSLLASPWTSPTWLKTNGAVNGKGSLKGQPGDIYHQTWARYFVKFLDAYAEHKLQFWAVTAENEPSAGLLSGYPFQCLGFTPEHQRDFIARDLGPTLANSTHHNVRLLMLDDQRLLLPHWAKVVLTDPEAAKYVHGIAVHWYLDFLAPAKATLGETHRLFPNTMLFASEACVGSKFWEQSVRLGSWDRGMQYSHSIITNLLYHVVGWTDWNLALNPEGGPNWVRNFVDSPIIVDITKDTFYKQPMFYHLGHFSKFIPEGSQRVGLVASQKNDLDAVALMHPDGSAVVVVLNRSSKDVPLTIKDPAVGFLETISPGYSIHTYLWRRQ
Summary of the method: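 Normal human glucocerebrosidase (0.2 nM) with blue fluorogenic substrate (80 uM final) in citrate/phosphate pH 5.9 with 10mM sodium taurocholate, 0.01% tween-20; 40 min RT, NaOH/glycine stop; fluorescence Ex 365/Em 440; AC50 from a titration from 0.6 nM upwards.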

[2] = AP1 Signaling Pathway (AID 357); details: ME-180 AP-1-bla reporter, EGF-induced, beta-lactamase ratio, 5 h; at 7.69 µM (top of the series) unless noted; also: % is scaled to controls: 0 for no effect and ±100 for the full control effect
Summary of the method: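 AP-1-bla ME-180 cells with beta-lactamase reporter under AP-1 response element, stimulated with EC50 EGF; compounds titrated, 5 hours at 37 degrees Celsius. CCF4 read at 460/530 nm ratio; positive and negative modulators judged by AC50.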

[3] = target: Cytochrome P450 1A2 (Homo sapiens) (UniProt P05177); experiment: p450-cyp1a2 (AID 410; calls by dose curve; also: potency is read from the fitted curve at half-maximal effect;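 as to activity change, negative = inhibition: -100% = full effect of reference inhibitor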); details: recombinant CYP1A2, luciferin-ME demethylation, luminescence; series mostly up to 11.4 µM
Chain of Cytochrome P450 1A2 (Homo sapiens) (P05177 whole entry, looked up): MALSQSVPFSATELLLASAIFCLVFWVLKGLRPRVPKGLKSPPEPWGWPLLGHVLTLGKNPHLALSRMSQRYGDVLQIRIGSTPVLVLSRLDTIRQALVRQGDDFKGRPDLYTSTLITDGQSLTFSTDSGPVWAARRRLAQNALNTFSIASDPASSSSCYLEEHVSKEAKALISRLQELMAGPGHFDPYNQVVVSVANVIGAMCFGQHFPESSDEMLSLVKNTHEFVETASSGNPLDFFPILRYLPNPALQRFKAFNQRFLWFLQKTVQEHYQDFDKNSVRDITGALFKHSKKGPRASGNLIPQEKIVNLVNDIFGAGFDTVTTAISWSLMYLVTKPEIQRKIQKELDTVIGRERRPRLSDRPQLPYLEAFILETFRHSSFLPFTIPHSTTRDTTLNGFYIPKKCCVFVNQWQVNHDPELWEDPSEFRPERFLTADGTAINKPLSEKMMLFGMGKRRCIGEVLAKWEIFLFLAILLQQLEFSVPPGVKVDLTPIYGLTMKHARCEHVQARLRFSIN
Summary of the method: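 Luminescent demethylation readout: Luciferin-ME (100uM, equal to Km) turned over by 20nM CYP1A2 for 60 min at room temperature after NADPH regeneration addition, following 10 min compound preincubation. Normalization used 57 uM furafylline as full inhibition.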

[4] = NFAT Signaling Pathway (AID 444); details: Jurkat NFAT-bla M1, carbachol, beta-lactamase ratio, 5 h; at 7.69 µM (top of the series) unless noted;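 also: carbachol stimulus at about its EC50 of 1 µM final; % is scaled to controls: 0 for no effect and ±100 for the full control effect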
Summary of the method: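 Jurkat cells with NFAT-driven β-lactamase reporter and co-expressed M1 receptor, stimulated with carbachol (final 1 uM, ~EC50), compound titration, 5 h at 37 °C. CCF4 loaded 1 h at RT; 460/530 nm ratio gave %activity and AC50.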

[5] = Stat Signaling Pathway (AID 446); details: ME-180 (cervical carcinoma) SIE beta-lactamase reporter, IL-6 stimulated, 5 h; at 7.69 µM (top of the series) unless noted;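 also: ME-180 cervical cancer cells given 40 pM IL-6 alongside compound; SIE-controlled beta-lactamase reporter measured as 460/530 nm FRET emission ratio; % is scaled to controls: 0 for no effect and ±100 for the full control effect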
Summary of the method: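 Compound effects on IL-6-induced STAT reporter activity were measured in ME-180 cells. After overnight culture, cells were co-treated with 40 pM IL-6 for 5 hrs before beta-lactamase substrate loading at room temperature.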

[6] = target: Glucocorticoid receptor (Homo sapiens) (UniProt P04150); experiment: GR-GFP Redistribution (AID 450;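 active = compounds whose dose series gives a full or clear partial fitted curve of increased nuclear translocation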; also: potency is read from the fitted curve at half-maximal effect); details: U2OS GR-GFP nuclear translocation, laser cytometry, 2 h
Chain of Glucocorticoid receptor (Homo sapiens) (P04150 whole entry, looked up, the tested form may be a part): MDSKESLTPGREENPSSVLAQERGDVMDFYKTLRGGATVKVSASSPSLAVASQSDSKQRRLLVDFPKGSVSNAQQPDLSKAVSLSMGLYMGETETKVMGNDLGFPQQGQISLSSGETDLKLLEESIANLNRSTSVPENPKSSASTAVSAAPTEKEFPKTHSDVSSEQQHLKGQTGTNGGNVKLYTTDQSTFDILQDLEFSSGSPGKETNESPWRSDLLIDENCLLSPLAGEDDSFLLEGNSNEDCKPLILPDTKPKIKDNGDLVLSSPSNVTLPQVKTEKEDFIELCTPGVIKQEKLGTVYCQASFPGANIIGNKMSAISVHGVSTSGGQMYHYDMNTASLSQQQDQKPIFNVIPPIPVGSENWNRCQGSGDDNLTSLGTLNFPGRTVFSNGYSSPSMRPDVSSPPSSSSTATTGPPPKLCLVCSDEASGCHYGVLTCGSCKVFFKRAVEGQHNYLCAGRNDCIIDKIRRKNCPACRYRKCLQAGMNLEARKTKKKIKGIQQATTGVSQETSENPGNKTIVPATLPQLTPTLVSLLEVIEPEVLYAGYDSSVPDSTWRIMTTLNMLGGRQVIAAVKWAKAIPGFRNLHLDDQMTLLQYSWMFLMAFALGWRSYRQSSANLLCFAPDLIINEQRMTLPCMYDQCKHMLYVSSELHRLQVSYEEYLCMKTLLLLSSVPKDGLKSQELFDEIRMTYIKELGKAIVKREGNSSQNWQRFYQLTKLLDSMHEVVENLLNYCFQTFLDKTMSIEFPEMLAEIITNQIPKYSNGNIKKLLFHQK

[7] = target: Glucocorticoid receptor (Homo sapiens) (UniProt P04150); experiment: GR-EFC Redistribution (AID 451; calls by dose curve; also: potency is read from the fitted curve at half-maximal effect); details: CHO-K1 GR-EFC translocation, beta-gal luminescence, 2 h
Summary of the method: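 CHO-K1 cells expressing nuclear EA and GR-ED fragments of b-gal; compounds titrated up to 46 uM final, 2 h at 37 C. GR nuclear translocation read as complemented b-gal luminescence after 1 h RT detection.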

[8] = target: Mitogen-activated protein kinase 10 (Mus musculus) (UniProt Q61831); experiment: JNK3 AlphaScreen Assay (AID 530); details: JNK3 lysate, c-Jun phosphorylation; series mostly up to 11.4 µM;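 also: kinase came from lysate of stimulated human HepG2 cells; signal reports phosphorylation of biotinylated GST-cJun 1-79 at Ser73 with 10 µM ATP; % is scaled to controls: 0 for no effect and ±100 for the full control effect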
Summary of the method: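 Activity was read by AlphaScreen after JNK3-containing HepG2 lysate (cytokine pre-activated) phosphorylated biotinylated GST-cJun with 10 uM ATP at room temperature. Phospho-Ser73 cJun antibody with Protein-A acceptor beads provided detection.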

[9] = target: 3',5'-cyclic-AMP phosphodiesterase 4B (Homo sapiens) (UniProt Q07343); experiment: qHTS Assay for Inhibitors of PDE-IV (AID 607; active = well fitted activation curve with a large enough effect in the main read-out, with a control signal flat, not every such curve was filed as active; also: % of control where 0% means no effect); details: HEK293 ACTOne CNG channel cells, membrane potential fluorescence; series mostly up to 22.9 µM
Chain of 3',5'-cyclic-AMP phosphodiesterase 4B (Homo sapiens) (Q07343 whole entry, looked up): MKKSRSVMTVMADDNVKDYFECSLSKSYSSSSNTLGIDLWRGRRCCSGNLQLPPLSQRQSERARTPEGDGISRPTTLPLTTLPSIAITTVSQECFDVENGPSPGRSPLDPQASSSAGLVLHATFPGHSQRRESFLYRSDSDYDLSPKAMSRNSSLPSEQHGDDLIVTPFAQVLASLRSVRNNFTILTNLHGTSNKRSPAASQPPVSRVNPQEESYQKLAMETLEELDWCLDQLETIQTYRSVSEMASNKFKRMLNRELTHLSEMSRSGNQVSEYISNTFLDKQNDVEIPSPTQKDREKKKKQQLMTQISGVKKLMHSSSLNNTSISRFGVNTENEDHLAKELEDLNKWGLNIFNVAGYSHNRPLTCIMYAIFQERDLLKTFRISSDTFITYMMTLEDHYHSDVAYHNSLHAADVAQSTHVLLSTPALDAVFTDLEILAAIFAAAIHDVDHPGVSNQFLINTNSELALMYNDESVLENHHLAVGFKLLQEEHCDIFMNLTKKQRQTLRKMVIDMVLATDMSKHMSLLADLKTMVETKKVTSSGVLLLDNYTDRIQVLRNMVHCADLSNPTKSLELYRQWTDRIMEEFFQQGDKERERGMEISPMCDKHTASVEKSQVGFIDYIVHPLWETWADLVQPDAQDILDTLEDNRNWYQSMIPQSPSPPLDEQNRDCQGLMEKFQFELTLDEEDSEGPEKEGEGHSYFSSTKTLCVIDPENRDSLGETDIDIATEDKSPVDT
Summary of the method: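 ACTOne HEK293 cells carry a modified cAMP-gated CNG channel and express endogenous PDE4; plated 1000 cells/well, compounds up to 22.9 uM final. Membrane-potential dye fluorescence (ex 535/em 590) was read; parental cells received 10 uM forskolin + 100 uM RO 20-1724.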

NC(N)=NNC(=O)C(=O)O
inactive: Potency [1] > 11.4 µM | activity change, negative = inhibition [2] 2.05% | Potency [3] | activity change, negative = inhibition [4] 4.61% | activity, negative = inhibition [5] 2.14% | Potency [6] > 46 µM | Potency [7] > 9.22 µM | Potency [8] | Potency [9]

Cc1nc2cccc([N+](=O)[O-])c2n1CCCN(C)C
inactive: Potency [1] > 11.4 µM | activity change, negative = inhibition [2] 11.7% | Potency [3] | activity change, negative = inhibition [4] 12.7% | activity, negative = inhibition [5] 9.88% | Potency [6] > 46 µM | Potency [7] > 9.22 µM | Potency [8] | Potency [9]

Nc1ncnc2c1nc(-c1ccccc1)n2[C@H]1O[C@@H](CO)[C@@H](O)[C@H]1O
inactive: Potency [1] > 11.4 µM | activity change, negative = inhibition [2] -9.23% | activity change, negative = inhibition [3] -16.8% [at 2.29 µM] | activity change, negative = inhibition [4] 6.55% | activity, negative = inhibition [5] 1.65% | Potency [6] > 46 µM | Potency [7] > 9.22 µM | Potency [8] | Potency [9]

CCOC(=O)Nc1nc(-c2ccccc2)c(C)s1
active: Potency [3] 0.2 µM
inactive: Potency [1] > 11.4 µM | activity change, negative = inhibition [2] -8.11% | activity change, negative = inhibition [4] -9.95% | activity, negative = inhibition [5] 1.24% | Potency [6] > 46 µM | Potency [7] > 9.22 µM | Potency [8] | Potency [9]

Cc1cc(C)c2nc3c(c([C@H](O)[C@@H]4CCCCN4)c2c1)CC/C3=C/c1ccc(Cl)cc1
inactive: Potency [1] > 11.4 µM | activity change, negative = inhibition [2] 4.75% | Potency [3] | activity change, negative = inhibition [4] -2.24% | activity, negative = inhibition [5] 1.11% | Potency [6] > 46 µM | Potency [7] > 9.22 µM | Potency [8] | Potency [9]

O=C(O)[C@@H]1[C@@H]2C[C@H]([C@@H](Br)[C@H]2N2C(=O)CCC2=O)[C@@H]1C(=O)O
inactive: Potency [1] > 11.4 µM | activity change, negative = inhibition [2] -1.32% | activity change, negative = inhibition [3] -15.8% [at 2.29 µM] | activity change, negative = inhibition [4] 10.6% | activity, negative = inhibition [5] 11.9% | Potency [6] > 46 µM | Potency [7] > 9.22 µM | Potency [8] | Potency [9]

CN1CCN(CCCBr)CC1
inactive: Potency [1] > 11.4 µM | activity change, negative = inhibition [2] 5.14% | Potency [3] | activity change, negative = inhibition [4] 10.6% | activity, negative = inhibition [5] -3.86% | Potency [6] > 46 µM | Potency [7] > 9.22 µM | Potency [8] | Potency [9]

Nc1cc(C(=O)O)[nH]c(=O)n1
inactive: Potency [1] > 11.4 µM | activity change, negative = inhibition [2] 3.6% | Potency [3] | activity change, negative = inhibition [4] 8.92% | activity, negative = inhibition [5] 13.8% | Potency [6] > 46 µM | Potency [7] > 9.22 µM | Potency [8] | Potency [9]

O=C(O)c1cccc(SSc2cccc(C(=O)O)c2)c1
inactive: Potency [1] > 11.4 µM | activity change, negative = inhibition [2] 0.262% | activity change, negative = inhibition [4] 17.5% | activity, negative = inhibition [5] -14.5% | Potency [6] > 46 µM | Potency [7] > 9.22 µM | Potency [8] | Potency [9]
active: Potency [3] 5.01 µM

O=[N+]([O-])c1ccc(Cl)c(CNc2ncnc3c2ncn3[C@@H]2CCCCO2)c1
inactive: Potency [1] > 11.4 µM | activity change, negative = inhibition [2] -3.17% | activity change, negative = inhibition [4] 6.3% | activity, negative = inhibition [5] 1.26% | Potency [6] > 46 µM | Potency [7] > 9.22 µM | Potency [8] | Potency [9]
active: Potency [3] 5.01 µM

Nc1nc(-c2ccc3ccccc3c2)cc(-c2cc(-c3ccc4ccccc4c3)nc(N)n2)n1
active: Potency [3] 0.501 µM
inactive: Potency [1] > 11.4 µM | activity change, negative = inhibition [2] -3.27% | activity change, negative = inhibition [4] 9.25% | activity, negative = inhibition [5] 6.54% | Potency [6] > 46 µM | Potency [7] > 9.22 µM | Potency [8] | Potency [9]

Cc1n[nH]c2ccccc2c1=O
active: Potency [3] 0.398 µM
inactive: Potency [1] > 11.4 µM | activity change, negative = inhibition [2] -6.55% | activity change, negative = inhibition [4] -1.3% | activity, negative = inhibition [5] 10.2% | Potency [6] > 46 µM | Potency [7] > 9.22 µM | Potency [8] | Potency [9]

C/C(=N\O)c1cccc[n+]1Cc1ccccc1
inactive: Potency [1] > 11.4 µM | activity change, negative = inhibition [2] -1.8% | Potency [3] | activity change, negative = inhibition [4] -12.3% | activity, negative = inhibition [5] 11.4% | Potency [6] > 46 µM | Potency [7] > 9.22 µM | Potency [8] | Potency [9]

CC(C)[C@]1(Cl)CC[C@@H]2[C@]3(C)CCC[C@@](C)(C(=O)O)[C@H]3C[C@H](Cl)[C@@]2(Cl)[C@H]1Cl
inactive: Potency [1] > 11.4 µM | activity change, negative = inhibition [2] -2.07% | Potency [3] | activity change, negative = inhibition [4] 0.923% | activity, negative = inhibition [5] 0.27% | Potency [6] > 46 µM | Potency [7] > 9.22 µM | Potency [8] | Potency [9]

— PubChem BioAssay (NCATS)
